High-throughput results from PubChem BioAssay.
In the library only some 2.5% were active in any assay of this set; here they are far more common.
ABCB6 inh 2: blocks the human ABCB6 transporter; K562-ABCB6 porphyrin accumulation, flow cytometry, 1 h; hits give low values; fluorescence ratio to DMSO, % at 10 µM; hit rate 0.19% among 360,000; AID 602162;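 active = fluorescence ratio to DMSO below 75%, the collection mean minus 3 SD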;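 note: signal is porphyrin accumulated inside mitochondria; 100% equals median channel fluorescence of DMSO control wells; lower ratio means ABCB6 inhibition with less porphyrin fluorescence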
rCAG RNA binder: r(CAG) repeat RNA binding | TO-PRO-1 dye displacement fluorescence | inhibition, % at 3 µM | hit rate 1.3% among 370,000;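 active = inhibition above the plate cutoff, the mean of all test compounds on that plate plus 3 SD, cut at about 35% in these data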;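 note: 0% = DMSO alone and 100% = 100 µM mitoxantrone as full dye displacement; higher means more dye released from RNA so lower well fluorescence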
PG9 binder: binds the HIV-1 gp120 antibody PG9; TR-FRET gp120-PG9 antibody binding; AID 624416; hit rate 0.43% among 360,000; inhibition, % at 6.7 µM; in the data active = inhibition above about 8.5%
Granule exo inh: blocks lytic granule exocytosis | TALL-104 LAMP-1 surface exposure, flow cytometry; cells stimulated with thapsigargin and PMA | inhibition, % at 10 µM | hit rate 0.66% among 360,000;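 active = inhibition above about 55%, limit read from the data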
ABCB6 blocker 1: inhibitors of human ABC transporter ABCB6; shares compounds with ABCB6 inh 2; K562-ABCB6 porphyrin accumulation, flow cytometry, 1 h; hits give low values; ratio response (% of DMSO), % at 10 µM; 700 tested, under 10 active;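 active = repeat-averaged ratio response below 75% of DMSO, the collection mean minus 3 SD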;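 note: median porphyrin fluorescence at 575 nm with 488 nm excitation from mitochondria; lower ratio means less porphyrin signal so ABCB6 inhibition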
K562 vector FC: counter-screen for ABCB6 inhibitors: effect in vector-only K562 cells. shares compounds with ABCB6 inh 2. K562 empty-vector cells, flow cytometry fluorescence, 1 h. percent response (fluorescence), % at 100 µM. 25 tested, under 10 active. AID 624484;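 active = compounds whose half-maximal effective concentration is below 100 µM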
Starred values were filed as active, the others as inactive; . = no result given.

SMILES	ABCB6 inh 2	rCAG RNA binder	PG9 binder	Granule exo inh	ABCB6 blocker 1	others
COc1cccc2c1NC(C(=O)O)C1CC=CC21 (configuration not stated)	105	.	.	-3	.
CC(C)(C)c1ccc(CC(=O)N2CCC2(C)C(=O)NCCC#N)cc1 (configuration not stated)	97	-1	1	-7	.
COc1ccc(OC)c(S(=O)(=O)N2CCC(C(=O)NCc3ccccn3)CC2)c1	73*	-1	-2	-20	96
C#CCNC(=O)C[C@H]1C[C@@]2(C(=O)OC)C(=C[C@H](C(C)C)O[C@@H]2C2CC2)N(CCCCCCCC)C1=O	.	2	.	.	.
Nc1nc2cc(Cl)ccc2cc1C(=O)NCCCc1ccccc1	96	.	.	-7	.
O=C(c1cc(-c2ccccc2)nc2ccccc12)N1CCN(c2ccccn2)CC1	98	-4	-1	1	.
CCOC(=O)C1(CCc2ccccc2)CCN(C(=O)C(C)n2cncn2)CC1 (configuration not stated)	103	-4	0	-2	.
Cc1ccc(S(=O)(=O)C[C@@H]2OC[C@H](C)N2S(=O)(=O)c2ccc(C)cc2)cc1	.	4	0	5	.
Cc1ccc(OC(C)C(=O)Nc2ccc(S(=O)(=O)Nc3cc(C)on3)cc2)cc1 (configuration not stated)	87	13	-1	-4	.
COc1cc(C(C[N+](=O)[O-])c2c(C)[nH]c3ccccc23)cc(OC)c1OC (configuration not stated)	74*	0	-2	0	103
CC(C)OC(=O)CC(=O)CSc1nc(-c2ccc(F)cc2)cc(-c2ccccc2)c1C#N	105	16	1	-3	.
O=C(O)C1CCCN1C(=O)c1cccc(Cl)c1 (configuration not stated)	.	2	-1	.	.
O=C(Nc1ccc(Br)cc1)c1cccnc1N1CCCCC1	73*	-4	2	1	100
COc1ccc(Oc2ccc(-c3ccn[nH]3)cc2)cc1	92	0	-1	-3	.
CC(C)c1ccc(NC(=O)Nc2nc(C(C)N)cs2)cc1 (configuration not stated)	79	33	3	8	.
COc1ccc(-c2csc(C(C)(NC(C)=O)c3ccccc3)n2)cn1 (configuration not stated)	101	2	0	-7	.
Cc1cccc(C)c1NC(=O)c1nc(S(=O)(=O)Cc2ccccc2)ncc1Cl	93	-2	-1	47	.	K562 vector FC=237
CCOc1ccc(C2Nc3ccccc3NC3=C2C(=O)CC(C)(C)C3)cc1OC (configuration not stated)	66*	-4	-4	2	99
CCCc1nnc(NC(=O)c2nc(S(=O)(=O)Cc3cccc(C)c3)ncc2Cl)s1	101	35*	-4	28	.	K562 vector FC=250
Cn1nc(C(=O)NNC(=O)Cc2ccc(S(=O)(=O)N3CCOCC3)s2)c2ccccc2c1=O	96	8	-2	3	.
Cc1ccc(NC(=O)C2CCCC2)cc1Cl	93	-3	-2	4	.
Cc1ccc(-c2n[nH]c3c2C(c2cccc(O)c2)N(c2ccc(C(=O)O)cc2)C3=O)cc1 (configuration not stated)	98	20	1	-1	.
Cc1ccccc1OCC(=O)N/N=C/c1ccc([N+](=O)[O-])o1	101	10	-1	20	.
CN(C)c1ccc2c(c1)Sc1cc(N(C)C)ccc1N2C(=O)c1ccccc1	73*	2	-2	-26	94
Cc1cc2ccccc2n2c(SCC(=O)Nc3ccc(S(=O)(=O)N4CCC(C)CC4)cc3)nnc12	68*	2	-2	13	99
SMILES	ABCB6 inh 2	rCAG RNA binder	PG9 binder	Granule exo inh	ABCB6 blocker 1	others
CC(=O)Nc1ccc(CN(C)c2c(C)nc3ccc(C(=O)N4CCN(C(C)=O)CC4)cn23)cc1	98	-1	1	-6	.
O=C(Nc1ccc([N+](=O)[O-])cc1)c1ccc(S(=O)(=O)N2CCCC2)cc1	73*	1	-2	-10	100
O=C(N/N=C/c1ccc(N2CCOCC2)cc1)c1ccccc1OCCOc1ccccc1	108	-1	0	-6	.
C=CCNC(=O)N1CCC(n2nccc2NC(=O)CCCc2ccccc2)CC1	105	-2	0	2	.
CCOc1ccc(/C=N/Nc2cc(=O)n(C)c(=O)n2C)cc1	104	4	-1	-1	.
COc1ccc(CCCNC(=O)C2(C)Cc3c(-c4ccc(C(N)=O)cc4)ccnc3O2)cc1 (configuration not stated)	71*	0	1	7	98
N/C(=N\OC(=O)CC1CCCCC1)c1ccc(Cl)cc1	88	-6	-1	-2	.
COC(=O)c1ccc(-c2ccc(F)cc2)nc1C	63*	-1	0	7	99
CC(C)N1C(=O)c2ccccc2NC(=O)C1C(=O)NCc1cccc(C(F)(F)F)c1 (configuration not stated)	.	2	-1	-3	.
Cc1ccccc1CS(=O)(=O)c1ncc(Cl)c(C(=O)Nc2ccc(F)cc2)n1	36*	1	0	44	.	K562 vector FC=299
Cc1nc2c(F)c(F)c(C(F)(F)F)c(F)c2[nH]1	69*	-1	1	0	101
Cc1ccc(NC(=O)c2nc(S(=O)(=O)Cc3ccccc3)ncc2Cl)cc1	35*	0	0	33	85
CCOC(=O)C1CCN(S(=O)(=O)c2ccc(OCC)cc2)CC1	99	-2	1	-1	101
Cc1cc(C(=O)N/N=C/c2cc([N+](=O)[O-])ccc2O)c2ccccc2n1	99	6	-3	-4	.
Cc1nnc(NC(=O)c2nc(S(=O)(=O)Cc3ccccc3)ncc2Cl)s1	113	4	-1	4	.	K562 vector FC=214
CCCCn1ccnc1C(=O)c1cccc(S(=O)(=O)N2CC(C)CC(C)C2)c1 (configuration not stated)	74*	-3	-4	-2	97
CCC(C)NC(=O)CCc1nnc2ccc(N3CCC(C)CC3)nn12 (configuration not stated)	61*	-6	-1	7	99
O=C(NC1CCN(Cc2ccccc2)CC1)c1cc(S(=O)(=O)Nc2ccc(F)cc2)ccc1Cl	95	4	-1	3	.
OC(c1ccccc1)c1nc(-c2ccccc2)cs1 (configuration not stated)	99	-2	1	-8	.
COc1ccc(S(=O)(=O)N(Cc2nc3ccccc3c(=O)[nH]2)C2CCCC2)cc1	68*	-3	-1	-1	101
CCCS(=O)(=O)NC(=O)C1(C)CCCN(C(=O)c2ccc(C#N)cc2)C1 (configuration not stated)	96	0	-4	-5	.
COc1ccccc1C(=O)Nc1ccnn1C1CCN(C(=O)c2ccoc2)CC1	74*	0	-1	-3	98
O=C(NCc1ccco1)C(c1ccncc1)N(C(=O)Cn1nnc2ccccc21)c1ccccc1F (configuration not stated)	97	-1	1	4	.
CCCNC(=O)Cn1cnc2sc(C(=O)Nc3cc(OC)c(OC)c(OC)c3)c(C)c2c1=O	101	.	.	-2	97
CS(=O)(=O)Nc1ccccc1-c1cccc2nccn12	68*	3	-1	-6	100
Cc1ccc(C)c(Cn2nnc3c(=O)[nH]c(C4CCN(C(=O)c5ccco5)CC4)nc32)c1	102	-2	1	8	102
